High-throughput results deposited in PubChem BioAssay by National Center for Advancing Translational Sciences (NCATS).
A selection: hits, their analogues and other compounds. The true share with any hit is near 10%.
PLK1 PBD block – qHTS for Inhibitors of PLK1-PDB (polo-like kinase 1 - polo-box domain): Primary Screen; 360,000 compounds, 2.8% hits; Potency, µM, usual class: inhibitors; Plk1 PBD binding of FITC phosphopeptide, fluorescence polarization; Serine/threonine-protein kinase PLK1 (Homo sapiens), P53350; AID 720504, 2013; also: series mostly up to about 57 µM; nearly all actives have a fitted effect of over 65% in size
Target sequence (P53350 whole entry, looked up, the tested form may be a part): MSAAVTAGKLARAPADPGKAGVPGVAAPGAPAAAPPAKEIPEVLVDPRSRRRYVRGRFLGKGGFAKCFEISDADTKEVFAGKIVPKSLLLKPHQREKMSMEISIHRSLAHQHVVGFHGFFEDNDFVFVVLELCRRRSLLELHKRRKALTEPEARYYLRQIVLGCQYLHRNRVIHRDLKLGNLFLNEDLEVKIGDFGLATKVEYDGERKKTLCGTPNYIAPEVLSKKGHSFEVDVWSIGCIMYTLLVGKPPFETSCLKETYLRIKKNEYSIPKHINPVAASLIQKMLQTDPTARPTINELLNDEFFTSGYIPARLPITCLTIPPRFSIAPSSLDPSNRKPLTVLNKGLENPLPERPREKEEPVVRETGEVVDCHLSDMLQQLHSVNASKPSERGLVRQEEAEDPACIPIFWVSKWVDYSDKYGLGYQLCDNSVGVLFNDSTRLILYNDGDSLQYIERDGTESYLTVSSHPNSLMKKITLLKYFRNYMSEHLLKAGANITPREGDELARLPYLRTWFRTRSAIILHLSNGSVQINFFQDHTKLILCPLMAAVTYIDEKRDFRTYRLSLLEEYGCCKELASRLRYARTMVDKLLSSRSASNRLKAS
G9a inh – qHTS Assay for Inhibitors of Histone Lysine Methyltransferase G9a | Histone-lysine N-methyltransferase EHMT2 (Homo sapiens), Q96KQ7 | G9a H3K9 monomethylation, AlphaScreen, 2 h | Potency, µM (highest dose often 102 µM), actives largely listed as inhibitors | 350,000 compounds, 8.8% hits; also: nearly all actives have a fitted effect of over 75% in size
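Compounds were preincubated with 20 nM G9a for 15 min, after which biotinylated H3K9 peptide (500 nM) and SAM (20 uM) started a 2 h room-temperature reaction. Monomethylated product was quantified by antibody-based AlphaScreen chemiluminescence.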
VDR inhibitor – Inhibitors of the vitamin D receptor (VDR): qHTS. Vitamin D3 receptor (Homo sapiens), P11473. VDR-SRC2-3 peptide fluorescence polarization, 2 h. Potency, µM, hits mostly inhibitors. 400,000 compounds, 0.93% hits
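After 23 nl compound addition and a short centrifugation, plates sat for 2 hours at ambient temperature; polarization of fluorescence then indicated loss of VDR binding to peptide SRC2-3.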
CCT modulator – High-Throughput Screening for Modulators of Cytosolic Chaperonin Activity; purified chaperonin ATPase assay, HTRF ADP detection, 30 min; activity change, % (concentration not given with the values), hits read low; 360,000 compounds, 0.3% hits; AID 651819, 2012; in the data active = activity change below about -30%
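Enzyme 40 or 20 nM (batch-dependent) in Tris pH 7.4/KCl/MgCl2/DTT; cpd 76 uM single point; ATP 10 uM; 30 min 37 °C; Transcreener ADP HTRF detection, 30 min RT; ratio 665/615.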
Mm-Cpn inhibitor – Inhibitors of TCP-1 ring complex (TRiC) of Methanococcus maripaludis (MmCpn): qHTS. Chaperonin Mm-Cpn (Methanococcus maripaludis). purified Mm-Cpn ATPase, ADP Transcreener TR-FRET. Potency, µM (top dose mostly 76.9 µM), most hits filed as inhibitors. 330,000 compounds, 0.031% hits; also: nearly all actives have a fitted effect of over 80% in size
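ATPase read-out: TR-FRET ADP immunoassay (anti-ADP Eu cryptate vs ADP-d2), ex 320 nm, em 590/665 nm; signal drops as ADP forms. Enzyme 25 nM, ATP 10 uM, 30 min at 37°C after 10 min compound preincubation.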
Sfp inh – qHTS Assay for Inhibitors of Bacillus subtilis Sfp phosphopantetheinyl transferase (PPTase). 4'-phosphopantetheinyl transferase ffp (Bacillus subtilis), Q9F4F7. Biochemical Sfp PPTase activity, qHTS. Potency, µM, hits mostly inhibitors. 310,000 compounds, 3.5% hits. AID 1490, 2009;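 also: the enzyme is Sfp with the accession as filed and its product quenches rhodamine fluorescence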
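With Hepes-Na pH 7.6 buffer containing 10 mM MgCl2, Sfp (15 nM) modified BHQ-2-YbbR (12.5 uM) using rhodamine-CoA (5 uM). Two reads 30 minutes apart at 525/598 nm yielded each well's rate.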
Numbers stand for hits; 0 = inactive; ? = inconclusive; - = no result given; [ ] = dose if it differs, or a comment. Unless noted, calls follow the shape of the dose curve; as a rule, active = well fitted curve in the direction sought with a large enough effect; inconclusive = small, poorly fitted or top-dose-only effect, or another doubt; inactive = no such curve, though single readings can be large; an effect the other way counts as inactive or inconclusive.

SMILES	PLK1 PBD block	G9a inh	VDR inhibitor	CCT modulator	Mm-Cpn inhibitor	Sfp inh
O=C1CC(SCc2nc3ccccc3[nH]2)C(=O)N1c1ccc(Cl)cc1 (stereo not drawn)	0	17.8µM	0	0	0	0
COc1ccc(C2NCCc3c2[nH]c2ccccc32)cc1COc1ccc(F)cc1 (stereo not drawn)	0	?	0	0	0	44.7µM
O=C(CSc1cccc[n+]1[O-])c1ccc(Cl)s1	0	10µM	0	0	0	0
COc1ccc(S(=O)(=O)Nc2cc3c(cc2NCc2ccccc2)n(C)c(=O)n3C)cc1	-	16µM	0	-	-	-
Cc1ccc(NC(=O)CSc2nnc(CSc3nc(C)cc(C)n3)n2Cc2ccco2)c(C)c1	0	?	0	0	0	?
O=C(O)c1ccc(COc2ccccc2C=C2C(=O)c3ccccc3C2=O)cc1	0.47µM	0	?	0	0	0
FC(F)(F)c1cccc(N2CCN(c3ncnc4c3nc3n4CCCC3)CC2)c1	-	0	0	-	-	-
CCOC(=O)c1ccc(CSc2ncn[nH]2)o1	0	?	0	0	0	0
N#Cc1c(SCc2ccccc2)sc(C(=O)c2ccccc2)c1N	0	11µM	0	0	0	?
Cc1cccc(CCNC(=O)c2ccc3c(c2)N(Cc2ccccc2F)C(=O)c2ccccc2S3)c1	-	0	0	-	-	-
CCC(c1nnnn1CCOC)N1CCN(C(=O)c2ccco2)CC1 (stereo not drawn)	0	-	0	0	0	0
CCOC(=O)c1c(N)c2cc([N+](=O)[O-])ccc2n1C	0	0	0	0	0	0
COCc1cc(O)c(O)c(O)c1-c1c(COC)cc(O)c(O)c1O	-	1µM	15.8µM	-	-	7.94µM
Cc1nc(-c2ccc(S(=O)(=O)NCc3ccc(OC(C)C)cc3)cc2)co1	-	0	0	-	-	-
O=C(Nc1ccc2nc3n(c(=O)c2c1)CCCCC3)c1ccccn1	0	25.1µM	0	0	0	0
Cn1c(-c2sc3cc(C(F)(F)F)cnc3c2-c2ccccn2)n[nH]c1=S	0	6.31µM	0	0	0	0
COc1cc(C2c3sc(=O)[nH]c3SC3C4CCC(C4)C23)ccc1O (stereo not drawn)	?	12.6µM	0	0	0	0
C[C@@H](c1ccccc1)N1C(=O)[C@@H]2[C@H]3C(=CC[C@H]2C1=O)C(=O)[C@H]1O[C@H]1[C@H]3O	-	-	-	-	-	0
O=[N+]([O-])c1cc2c(cc1/C=N/n1c(-c3ccccc3)n[nH]c1=S)OCO2	?	1.41µM	0	0	0	39.8µM
CCCCCCCCCCCCC/C=C/[C@@H](O)[C@H](CO)N(C)C	-	0	0	-	-	0
Cc1ccc(C)c(S(=O)(=O)N2CCN(C(=O)CSC(=S)N3CCCC3)CC2)c1	0	50µM	0	0	0	-
Cc1cc(C)nc(SCc2nnc(SCC(=O)Nc3ccccc3C)n2Cc2ccco2)n1	0	?	0	0	0	50.1µM
CCOc1ccc(C(CC(=O)O)NS(=O)(=O)c2ccc(C)cc2)cc1OC (stereo not drawn)	21µM	?	0	0	0	0
CCOc1ccc(C2=CSC3=NCCN23)cc1Cl	?	-	79.4µM	0	0	?
CCOC(=O)N1CCC(NCCNC(=O)c2ccco2)CC1	0	3.16µM	0	0	0	0
SMILES	PLK1 PBD block	G9a inh	VDR inhibitor	CCT modulator	Mm-Cpn inhibitor	Sfp inh
COc1ccccc1C1NC(=O)c2n[nH]c(-c3cccs3)c21 (stereo not drawn)	-	0	0	-	-	-
CC(C)(C)NC[C@H](O)CSc1nc(-c2ccc(C(N)=O)s2)cs1	-	?	0	-	-	0
CCn1c(-c2nn(C)cc2Cl)n[nH]c1=S	0	10µM	0	0	0	?
Nc1ccccc1NC(=O)CCn1c(=S)[nH]c2ccccc2c1=O	0	45µM	0	0	0	0
CC(=O)OC1CC(OC(C)=O)[C@]2(C)C(CC(O)[C@]3(C)C2CC[C@@]2(C)C(c4ccoc4)OC(=O)C4O[C@]432)C1(C)C (stereo partly drawn)	-	0[2.33 µM]	0	-	-	0
CC(=O)c1cccc(S(=O)(=O)NC(C)C2CC3CCC2C3)c1 (stereo not drawn)	?	50µM	0	0	0	0
COC(=O)c1sc2nc(N3CCCCC3)c3c(c2c1N)CCCC3	0	0	0	0	0	0
CCCN1C(=O)c2ccccc2CC1(C)C(=O)NC1CCCCC1 (stereo not drawn)	-	0	0	-	-	-
